Screening results deposited in PubChem by National Center for Advancing Translational Sciences (NCATS).
An excerpt weighted towards active compounds, which were near 5.5% of everything screened.
Mito fusion yeast = blocks mitochondrial division or promotes mitochondrial fusion; Potency, µM (top dose mostly 46.1 µM), inactives show top-dose growth rescue (activation), actives largely listed as activators; S. cerevisiae fusion-defective mutant growth rescue, CellTiterGlo 48 h; AID 485298; hit rate 0.23% among 320,000; also: % of control where 0% means no effect; nearly all actives have a fitted effect of over 45% in size
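Growth-rescue viability read-out: after 48 h at the non-permissive 37C in glycerol/ethanol YPEG, yeast mitochondrial fusion mutants are measured by CellTiterGlo luminescence; compounds (23 nl pinned per well) restoring growth score as division inhibitors or fusion activators.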
uPA generation = blocks generation of uPA at the cell surface | cell surface uPA generation assay, qHTS | Potency, µM (highest dose often 38.3 µM), without a hit: at the highest dose activity change, negative = inhibition, most hits filed as inhibitors | hit rate 0.31% among 330,000 | AID 540303; active = well fitted inhibition curve with a large enough effect; inconclusive = small, poorly fitted or top-dose-only effect; inactive = no such curve, though single readings can be large or run the other way; tested in mouse RAW 264.7 cells; also: % is scaled to controls: 0 for no effect and ±100 for the full control effect; nearly all actives have a fitted effect of over 55% in size
a7 integrin act = integrin-mediated muscular dystrophy alleviation activation; alpha7betagal myoblasts, beta-gal FDG fluorescence, 48 h; AID 624291; Potency, µM (titrated, usually from 38.3 µM), for inactives: at the highest dose activation, hits mostly activators; hit rate 0.064% among 350,000;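 also: 100% = response of the positive control SU9516; nearly all actives have a fitted effect of over 60% in size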
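Alpha7betagal+/- myoblasts (passage 13) were plated 16-24 hr, then exposed to compounds (1:260 dilution of DMSO stock) for 48 hours at 37C. After MPER lysis, β-galactosidase reporter activity was read as FDG fluorescence (ex 480/em 540) after 30 minutes.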
Chronic BCR inh = chronic active BCR signaling inhibition; Potency, µM (doses to about 46.1 µM), for the others: at the highest dose activity change, negative = inhibition, actives largely listed as inhibitors; hit rate 0.05% among 340,000; ABC-DLBCL IkBa-CBG/CBR reporter, luminescence ratio, 4 h; AID 493014; active = well fitted inhibition curve with a large enough effect in the signal ratio, with a control signal flat, not every such curve was filed as active; inconclusive = small, poorly fitted or top-dose-only effect, or effect the other way, or a change in a side signal; the % refers to the signal ratio;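 also: plate controls were basal doxycycline-induced cells for no effect and cells given 10 µM MG132 for full effect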
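Doxycycline induced both beetle luciferases in TMD8 lymphoma cells; IKK-driven degradation limits the IkappaBalpha-fused green signal, while red luminescence normalises for cell number and nonspecific effects. Compounds tested up to 46 uM, 4 hrs.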
RORgamma inh = inhibitors of mouse ROR gamma transcriptional activity; Drosophila S2 Gal4-RORgamma UAS-luciferase reporter, 20 h; Potency, µM (doses to about 53.6 µM), without a hit: at the top dose activity change, negative = inhibition, hits mostly inhibitors; hit rate 5.4% among 310,000; also: % is scaled to controls: 0 for no effect and ±100 for the full control effect; nearly all actives have a fitted effect of over 60% in size
Target sequence (P51450 whole entry, looked up, the tested form may be a part): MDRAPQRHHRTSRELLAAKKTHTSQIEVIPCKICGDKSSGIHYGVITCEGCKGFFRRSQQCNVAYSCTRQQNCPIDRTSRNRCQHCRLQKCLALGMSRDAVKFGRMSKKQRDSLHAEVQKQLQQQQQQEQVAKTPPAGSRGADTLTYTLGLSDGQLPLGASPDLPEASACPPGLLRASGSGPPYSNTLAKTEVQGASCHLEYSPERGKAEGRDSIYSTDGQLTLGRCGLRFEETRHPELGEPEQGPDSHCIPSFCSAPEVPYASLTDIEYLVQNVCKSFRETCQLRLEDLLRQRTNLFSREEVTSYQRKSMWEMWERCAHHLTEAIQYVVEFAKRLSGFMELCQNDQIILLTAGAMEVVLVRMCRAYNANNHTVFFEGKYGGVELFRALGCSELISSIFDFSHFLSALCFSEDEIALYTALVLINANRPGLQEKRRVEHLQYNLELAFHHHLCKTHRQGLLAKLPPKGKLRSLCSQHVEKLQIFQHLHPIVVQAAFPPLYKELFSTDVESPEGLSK
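Drosophila Schneider cells stably carrying a metallothionein-driven Gal4 DBD–ROR gamma fusion and a UAS-Photinus luciferase reporter were exposed to compound for 1 hr, then induced with copper sulfate (700 uM final) for 20 hr at ambient temperature before luminescence reading.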
Gal4-VP16 FLuc = counter-screen for ROR gamma inhibitors: Gal4-VP16 reporter; Drosophila S2 Gal4-VP16 UAS-luciferase, luminescence, 20 h; Potency, µM (titrated, usually from 53.6 µM), inactives show at the top dose activity, negative = inhibition, usual class: inhibitors; hit rate 3.5% among 310,000; AID 2546;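 also: Gal4-VP16 expression switched on by copper sulfate through the metallothionein promoter; % is scaled to controls: 0 for no effect and ±100 for the full control effect; nearly all actives have a fitted effect of over 50% in size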
Numbers without * were called inactive; ! = not active in a repeat; [ ] = remark or other dose. Unless noted, calls follow the shape of the dose curve; as a rule, active = well fitted curve in the direction sought with a large enough effect; inconclusive = small, poorly fitted or top-dose-only effect, or another doubt; inactive = no such curve, though single readings can be large; an effect the other way counts as inactive or inconclusive. Potency is read from the fitted curve at half-maximal effect.

For CCCC(=O)NC(=S)Nc1c(C)cc(Br)cc1C the results were uPA generation 4.5% and a7 integrin act -6.0%.
Screening CC/C(=N\NC(=O)c1ccc(CN(C)S(=O)(=O)c2ccc(C)cc2)cc1)c1ccc(OC(F)F)cc1 returned Mito fusion yeast 1.5%, uPA generation 0.5%, a7 integrin act 0.0%, Chronic BCR inh 0.5%, RORgamma inh -41.7% and Gal4-VP16 FLuc inconclusive.
Cc1[nH]nc2c1C(c1ccco1)C(C#N)=C(N)O2 (stereo unspecified) was read as Mito fusion yeast -8.7%, uPA generation -0.5%, a7 integrin act -30.6%, Chronic BCR inh inconclusive, RORgamma inh inconclusive and Gal4-VP16 FLuc -0.2%.
Screening CCN(CC)CCn1c(=S)[nH]c2cc(Cl)ccc2c1=O returned Mito fusion yeast -2.2%, uPA generation -5.1%, a7 integrin act 17.3%, Chronic BCR inh 0.7%, RORgamma inh 12.6µM* and Gal4-VP16 FLuc inconclusive.
`CCS(=O)(=O)N1CC(=O)N(c2cccc(Cl)c2)C(C)(C(=O)NC2CCCCCC2)C1` (stereo unspecified) gave Chronic BCR inh -18.1%.
Screening N#C/C(=C\c1cccc(Br)c1)C(=O)N1CCCCC1 returned Mito fusion yeast -33.3%, uPA generation -2.6%, a7 integrin act 19.4%, Chronic BCR inh -12.7%, RORgamma inh 2.51µM* and Gal4-VP16 FLuc inconclusive.
For Cc1c(C(=O)Nc2nc3ccccc3[nH]2)oc2c(Cl)cccc12 the results were Mito fusion yeast 9.3%, uPA generation -11.0%, a7 integrin act -5.6%, Chronic BCR inh inconclusive, RORgamma inh 10.2% and Gal4-VP16 FLuc 6.31µM*.
For O=c1[nH]c2ccccc2nc1/C=C/c1ccccc1 the results were Mito fusion yeast 0.0%, uPA generation -9.9%, a7 integrin act 32.5%, Chronic BCR inh inconclusive, RORgamma inh -1.5% and Gal4-VP16 FLuc -8.2%.
`CC(=O)c1ccc(S(=O)(=O)N2CCCC(N(C)CCc3ccccn3)C2)cc1` (stereo unspecified) gave Mito fusion yeast 2.2%, uPA generation 1.7%, a7 integrin act -35.9%, Chronic BCR inh 0.1%, RORgamma inh 7.9% and Gal4-VP16 FLuc 3.4%.
Screening CSCCC(=O)N1CCN(CC(=O)N2CCCC2)CC1 returned Mito fusion yeast 0.3%, uPA generation -0.4%, a7 integrin act 28.2%, Chronic BCR inh -3.6%, RORgamma inh 2.82µM* and Gal4-VP16 FLuc -13.5%.
`COc1cc(/C=N/O)cc(Br)c1OCc1ccc(Cl)cc1` gave Mito fusion yeast 11.9%, uPA generation -5.7%, a7 integrin act 23.4%, Chronic BCR inh inconclusive, RORgamma inh 5.62µM* and Gal4-VP16 FLuc inconclusive.
For S=C(NCCc1ccccn1)NC1CCCCC1 the results were Mito fusion yeast -3.2%, uPA generation -1.3%, a7 integrin act -19.1%, Chronic BCR inh -8.6%, RORgamma inh 12.6µM* and Gal4-VP16 FLuc -90.3%.
`CCCCOc1ccc(C(=O)NCC(=O)N2CCN(C(=O)c3ccco3)CC2)cc1` gave Mito fusion yeast 7.7%, uPA generation -2.0%, a7 integrin act 14.8% and Chronic BCR inh -1.9%.
`COc1ccc(C(=O)NCCNC(=O)c2ccc(OC)cc2)cc1` gave uPA generation 0.2% and a7 integrin act -10.6%.
Screening COCCOC(=O)c1[nH]c2c(c1C)C(=O)CC(c1ccco1)C2 (stereo unspecified) returned Mito fusion yeast 3.1%, uPA generation 1µM*, a7 integrin act -2.0%, Chronic BCR inh inconclusive, RORgamma inh -5.6% and Gal4-VP16 FLuc -8.2%.
For COc1cccc(NC(=O)C2CCCN(S(=O)(=O)c3ccc4[nH]c(=O)ccc4c3)C2)c1 (stereo unspecified) the results were Chronic BCR inh -1.4%.
For Cc1cccc[n+]1CC(=O)/C=C1\N(C)c2ccccc2C1(C)C the results were Mito fusion yeast -0.3%, uPA generation -5.0%, a7 integrin act -41.1%, Chronic BCR inh 0.3%, RORgamma inh inconclusive and Gal4-VP16 FLuc 6.31µM*.
Cc1ccsc1/C=N/NC(=O)c1sccc1C was read as Mito fusion yeast -1.2%, uPA generation -4.9%, a7 integrin act 24.4%, Chronic BCR inh inconclusive, RORgamma inh 7.94µM* and Gal4-VP16 FLuc inconclusive.
`Cc1cc(C)n(CCN(C)Cc2nc(Cc3ccccc3F)no2)n1` gave Mito fusion yeast -2.1%, uPA generation 4.8%, a7 integrin act -2.2%, Chronic BCR inh inconclusive, RORgamma inh 11.2µM* and Gal4-VP16 FLuc inconclusive.
`COCCCNC(=S)Nc1ccc(N2CCCCC2)cc1` gave Mito fusion yeast 0.1%, uPA generation -0.3%, a7 integrin act inconclusive, Chronic BCR inh 0.1%, RORgamma inh 17.8µM* and Gal4-VP16 FLuc inconclusive.
For O=C(CSCc1ccccc1)N1CCN(c2ccc(F)cc2)CC1 the results were Mito fusion yeast 4.4%, uPA generation -0.7%, a7 integrin act 7.2%, Chronic BCR inh inconclusive, RORgamma inh inconclusive and Gal4-VP16 FLuc -12.5%.
CC(=O)C1=C(C)NC(SCC(=O)c2ccc(Cl)cc2)=C(C#N)C1CC(C)C (stereo unspecified) was read as Mito fusion yeast 8.2%, uPA generation 2.5%, a7 integrin act -7.1%, Chronic BCR inh -13.4%, RORgamma inh 11.2µM* and Gal4-VP16 FLuc inconclusive.
CCOC(=O)c1c(-c2ccc(C)o2)csc1NC(=S)NC(=O)c1ccc(F)cc1 was read as Mito fusion yeast -5.4%, uPA generation 7.6%, a7 integrin act -24.4%, Chronic BCR inh 8.1%, RORgamma inh 1.78µM* and Gal4-VP16 FLuc 3.16µM*.
N#CC(C#N)=C1C=CC=CN1/C(=C\c1ccccc1Cl)C(=O)c1ccccc1 was read as Mito fusion yeast -3.4%, uPA generation -11.0%, a7 integrin act -40.3%, Chronic BCR inh inconclusive, RORgamma inh 6.31µM* and Gal4-VP16 FLuc 3.16µM*.
Screening COc1ccccc1N1CCN(C2CC(=O)N(C)C2=O)CC1 (stereo unspecified) returned Mito fusion yeast 7.3%, uPA generation -0.7%, a7 integrin act 13.9%, Chronic BCR inh 10.7%, RORgamma inh -2.0% and Gal4-VP16 FLuc 0.9%.
Screening O=C(c1ccco1)N1CCC2(CC1)CCN(c1ccccc1)CC2 returned RORgamma inh 23.6% and Gal4-VP16 FLuc -2.8%.
